PubChem BioAssay AID652015 (National Center for Advancing Translational Sciences (NCATS), 2013)
Records with an inconclusive call do not appear. The source made the active and inactive calls. The call rests on the fitted dose curve; in most records, active means well fitted inhibition curve with a large enough effect; inconclusive means small, poorly fitted or top-dose-only effect; inactive means no such curve, though single readings can be large or run the other way.

target: Coelenterazine h 2-monooxygenase (Renilla reniformis) (UniProt P27652); assay: qHTS Assay for Inhibitors of Sea Pansy Luciferase from the GSK Published Protein Kinase Inhibitor Set; settings: purified Renilla luciferase, luminescence; series mostly up to 57.5 µM
Description: FLuc (firefly luciferase) is the prototypical bioluminescent reporter gene from Photinus pyralis.[1] The enzyme catalyzes the oxidation luciferin via luciferin-AMP to produce light. FLuc is used in cell-based reporter gene-based assays for screening small molecule chemical libraries. However, small molecule luciferase inhibitors present in most large chemical libraries are often enriched in the output of high throughput screens using this reporter sometimes complicating interpretation and candidate selection.
RLuc is a bioluminescent reporter gene luciferase from Renilla reniformis, also known as the sea pansy. RLuc uses the luciferin substrate coelenterazine. RLuc is often used in combination with the nonhomologous luciferase FLuc (firefly luciferease) as a trasfection or pathway normalization control. Recently, non-homologous reporters have been described for high throughput screening 'coincidence' reporter gene strategies.
1. Fan F, Wood KV (2007) Bioluminescent assays for high-throughput screening. Assay Drug Dev Technol 5: 127-136.
2. Thorne N, Inglese J, Auld DS (2010) Illuminating insights into firefly luciferase and other bioluminescent reporters used in chemical biology. Chem Biol 17: 646-657.
3. […] Chem Biol 19: 1060-1072.
4. Michelini E, Cevenini L, Mezzanotte L, Coppa A, Roda A (2010) Cell-based assays: fuelling drug discovery. Anal Bioanal Chem 398: 227-238.
5. Cheng KC, Inglese J (2012) A coincidence reporter-gene system for high-throughput screening. Nat Methods 9: 937.
Biochemical renilla luciferase enzyme assay
NCGC Assay Protocol Summary:
Reagents: 50mM Tris acetate, pH 7.5; 100uM NaCl; 5uM Coelenterazine H (Promega #S2011); 0.01% Tween-20; 0.05% BSA; 1nM R. reniformis luciferase (Nanolight Technologies #314)
Control compounds used were a known renilla luciferase inhibitor BTS (Tocris Biosciences #1870) and DMSO.
Three microliters containing renilla luciferase substrate in buffer (final concentrations: 50mM Tris acetate, pH 7.5, 100uM NaCl, 0.01% Tween-20, 0.05% BSA, 5uM coelenterazine h) are dispensed into each well of a Greiner white, solid-bottom 1536-well format plate using a flying reagent dispenser (FRD). These assay plates were then treated with 23nL of compound or DMSO using a Kalypsys pin tool, which allows for delivery of a 7-point interplate titration of each compound to the assay plate (quantitative HTS), with final compound concentrations ranging from approximately 60uM to 300pM. One microliter of renilla luciferase in 50mM Tris-acetate buffer was then delivered by FRD to each well for a final enzyme concentration of 1nM. Luciferase activity was then measured using an Envision plate reader (PerkinElmer), with an average incubation time of 2 min.

Coelenterazine h 2-monooxygenase (Renilla reniformis), sequence (P27652 whole entry, looked up): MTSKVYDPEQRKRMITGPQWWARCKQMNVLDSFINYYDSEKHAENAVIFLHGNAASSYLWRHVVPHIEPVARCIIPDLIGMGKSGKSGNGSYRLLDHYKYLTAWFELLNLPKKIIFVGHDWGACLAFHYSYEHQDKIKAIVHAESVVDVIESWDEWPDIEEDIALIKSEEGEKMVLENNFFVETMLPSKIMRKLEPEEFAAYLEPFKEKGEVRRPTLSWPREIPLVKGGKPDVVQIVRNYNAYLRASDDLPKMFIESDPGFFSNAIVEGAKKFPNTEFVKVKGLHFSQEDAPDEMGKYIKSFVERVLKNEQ

Potency, inactive:
ON=C1CCc2cc(-c3nc(C4CCNCC4)[nH]c3-c3ccncc3)ccc21
N#Cc1c(NC(=O)c2cccc3ccccc23)sc2c1CCCC2
FC(F)(F)c1cccc(Nc2nccc(-c3cnn4nc(-c5ccccc5)ccc34)n2)c1
O=C(Nc1n[nH]c2cc(-c3cc(F)ccc3F)ccc12)C1CC1
CCn1c(-c2nonc2N)nc2cnc(Oc3cccc(NC(=O)c4ccc(N(C)C)cc4)c3)cc21
COc1ccc(-c2nn3ncccc3c2-c2ccnc(Nc3ccc(Cl)c(C(F)(F)F)c3)n2)cc1
Cc1ccc(C(=O)NC2CCC2)cc1-c1ccc(C(=O)NCC2CC2)cc1
N#Cc1cccc(Nc2nccc(-c3cnn4ncccc34)n2)c1
CC1=C(C(=O)Nc2ccc3[nH]ncc3c2)C(c2ccc(F)cc2)NC(=O)N1 (stereo not given)
COc1cccc(-n2ncc3c(NN=Cc4ccncc4)ncnc32)c1
Nc1nccc(-c2c(-c3ccc(F)cc3)ncn2C2CCC(O)CC2)n1 (stereo not given)
O=C1NC(=O)C(c2cccc(Cl)c2)=C1Nc1ccc(Cl)c(C(=O)O)c1
CN(c1ccc(NC(=O)NCCN2CCOCC2)cc1)c1ccnc(Nc2ccc(CS(C)(=O)=O)cc2)n1
Nc1ncnc2occ(-c3ccc(NC(=O)Nc4cc(C(F)(F)F)ccc4F)cc3)c12
Cc1cc(O)cc(C)c1C=Cc1cncc(C(=O)OC(C)(C)C)c1
CNC(=O)c1sc(-n2cnc3cc(OC)c(OC)cc32)cc1OCc1ccccc1C(F)(F)F
CC1=C(C(=O)Nc2cc(Cl)c3[nH]ncc3c2)C(c2ccc(C(F)(F)F)cc2)CC(=O)N1 (stereo not given)
Fc1ccc(-c2ncn(C3CCNCC3)c2-c2ccnc(Oc3ccc(F)c(F)c3)n2)cc1
COc1cc(C=NNc2ncnc3[nH]ncc23)ccc1O
CS(=O)(=O)CCNCc1ccc(-c2ccc3ncnc(Nc4ccc(OCc5ccccc5)c(Cl)c4)c3c2)o1
FC(F)(F)CNc1nccc(-c2cnn3ncccc23)n1
NS(=O)(=O)c1ccc(N=Nc2c(O)[nH]c3cccc(CCc4ccncc4)c23)cc1
OCCCNc1nccc(-c2c(-c3ccc(F)cc3)nn3cc(C(F)(F)F)ccc23)n1
CCn1c(-c2nonc2N)nc2cncc(C(=O)NCCNC)c21
Nc1nccc(-c2c(-c3ccc(F)cc3)nn3cc(C(F)(F)F)ccc23)n1
CCn1c(-c2nonc2N)nc2cncc(C(=O)N3CCNCC3)c21
c1ccc(-c2[nH]ncc2-c2ccnc(-c3ccc(OCCN4CCOCC4)cc3)c2)nc1
CCn1c(-c2nonc2N)nc2c(N3CCCC3)nccc21
CC1=C(C(=O)Nc2ccc3n[nH]c(C)c3c2)C(c2ccc(C(F)(F)F)cc2)CC(=O)N1 (stereo not given)
Cc1nnc(-c2ccc(C)c(-c3ccc(C(=O)NCc4ccc(Cl)cc4)cc3)c2)o1
CS(=O)(=O)Nc1ccc(-c2ccc3c(NC(=O)C4CC4)n[nH]c3c2)cc1
Cc1cc(-c2ccco2)cc(C)c1C=Cc1cncc(-c2nn[nH]n2)c1
CC1=C(C(=O)Nc2ccc3[nH]ncc3c2)C(c2ccc(Cl)c(Cl)c2)CC(=O)N1 (stereo not given)
CS(=O)(=O)CCNCc1cc(-c2cc3c(Nc4ccc(OCc5cccc(F)c5)c(Cl)c4)ncnc3s2)cs1
CN(c1ccc(NC(=O)Nc2c(Cl)cccc2Cl)cc1)c1ccnc(Nc2cccc(CS(C)(=O)=O)c2)n1
COc1cc(N2CCN(C(C)C)CC2)ccc1Nc1nc(Nc2cccc(F)c2C(=O)O)c2cc[nH]c2n1
NC(=O)c1cccc(Nc2nccc(Nc3cccc(F)c3)n2)c1
COc1cc2ncn(-c3cc(OCc4ccccc4C(F)(F)F)c(C(N)=O)s3)c2cc1OC
COC(=O)c1sc(-n2cnc3cc(OC)c(OC)cc32)cc1OCc1ccccc1C(F)(F)F
COc1ccc(Nc2ncc(-c3ccccc3)o2)cc1OC
